# Assay outcomes as filed in PubChem.
# Mcl1-Noxa inh = Mcl-1/Noxa interaction inhibition; Q07820; TR-FRET Mcl-1/Noxa peptide binding, 2 h; inhibition, % at 21.7 µM; 220,000 tested, 1.5% active; AID 1022;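 active means compounds that cut the protein-peptide binding signal by more than 50% relative to plate controls in a single-dose test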;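 further: His-tagged Mcl-1 with rhodamine Noxa BH3 peptide and terbium anti-His antibody; 0% = Mcl-1 plus Noxa peptide wells and 100% = peptide-only wells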
# Target sequence (Q07820 whole entry, looked up): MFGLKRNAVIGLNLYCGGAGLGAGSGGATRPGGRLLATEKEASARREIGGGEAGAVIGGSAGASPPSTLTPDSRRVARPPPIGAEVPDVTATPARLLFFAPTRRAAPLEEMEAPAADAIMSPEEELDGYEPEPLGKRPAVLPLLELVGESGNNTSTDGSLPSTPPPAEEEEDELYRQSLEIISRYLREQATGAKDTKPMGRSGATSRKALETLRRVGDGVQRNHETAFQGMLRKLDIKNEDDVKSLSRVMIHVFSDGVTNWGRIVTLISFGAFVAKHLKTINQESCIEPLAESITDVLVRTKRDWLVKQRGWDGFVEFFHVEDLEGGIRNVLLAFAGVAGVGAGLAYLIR
# Mcl1-Bid inh = disrupts binding of human Mcl-1 to Bid peptide; AID 1021; 220,000 tested, 0.97% active; Q07820; TR-FRET Mcl-1/Bid-Dy647 peptide binding, 1536-well; inhibition, % at 21.7 µM;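 active means compounds that cut the binding signal by more than half at the single screening dose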;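 further: His-tagged Mcl-1 with europium anti-His antibody binding Bid BH3 peptide; 0% = Mcl-1 plus peptide wells and 100% = peptide-only wells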
# Mcl-1 Bim block = disrupts Bim peptide binding to human Mcl-1; Q07820; Bead-based flow cytometry, Bim peptide-Mcl-1 binding; inhibition, % at 10 µM; 190,000 tested, 0.1% active; AID 1009; in the data active means inhibition above about 40%;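 further: 0% = no compound tracer wells and 100% = peptide blocker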
# MCL1 BIM primary = disrupts human MCL1 binding to BIM-BH3 peptide | Q07820 | GST-MCL1 / FITC-Bim-BH3 fluorescence polarization | inhibition, % at 10.9 µM | 320,000 tested, 0.68% active;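 active means inhibition above the mean inhibition of all tested compounds plus 3 SD, set per campaign, cut at about 40% in these data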;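 further: 0% = DMSO wells and 100% = unlabeled Bim-BH3 peptide control; higher means more loss of mP so more displacement of Bim peptide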
# * marks the source's active call; other numbers are inactive results; . = no result shown. Rows were chosen to be rich in hits. Some 2% of all compounds tested hit in one or more screens of this group.
SMILES,Mcl1-Noxa inh,Mcl1-Bid inh,Mcl-1 Bim block,MCL1 BIM primary
COc1ccc(C2C(C#N)=C(C)NC3=C2S(=O)(=O)c2ccccc23)cc1 (stereo unspecified),6,-3,48*,5
Cc1cccc(C)c1NC(=S)N1CC(C)OC(C)C1 (stereo unspecified),6,-14,.,9
Cc1ccc(CN(CC2CCCO2)C(=O)CN2C(=O)C(C(C)C)Oc3ccccc32)o1 (stereo unspecified),-9,-53,1,3
S=c1[nH]nc(-c2cc(-c3ccccc3)n[nH]2)n1/N=C/c1ccccc1,-13,-103,.,-12
NCCNC[C@@H]1COC2(CCCCCCCCCCC2)O1,24,59*,.,-2
O=c1c(O)c(-c2ccc(O)cc2O)oc2cc(O)cc(O)c12,103*,-42,3,.
CCCCn1c(N)c(N(CC(C)C)C(=O)c2cc3c(s2)CCCCC3)c(=O)[nH]c1=O,.,.,.,-21
COc1ccc(-c2nnn(CC(=O)N(CCCO)C(C(=O)NC3CCCC3)c3ccncc3)n2)cc1 (stereo unspecified),7,87*,0,4
COCCCn1c(=S)[nH]c2sc3c(c2c1=O)CCCS3,65*,-89,-4,10
Cc1ccc(C)c(C(C)NC(=O)Cc2cccs2)c1 (stereo unspecified),.,.,.,10
O=C(O)CSc1cc(C(=O)c2cc(F)ccc2O)cn2c(=O)c3c(-c4ccccc4)csc3nc12,104*,3,.,8
COc1cc(/C=N/NC(=O)c2ccc(COc3cc(C)ccc3C(C)C)cc2)cc(OC)c1O,51*,-43,-5,7
Cc1ccc2c(c1)c(C)c(C)n2CC(O)Cn1nc(C)c(Br)c1C (stereo unspecified),14,-17,58*,-1
CCOCCn1c(=NC(=O)/C=C/c2ccccc2Cl)sc2cc(NC(C)=O)ccc21,31,61*,-1,1
CC1CCc2c(nc3sc4c(c3c2N)CCCC4)C1 (stereo unspecified),54*,-6,-3,7
COc1cccc(Nc2nc(-c3sc(NC(=O)c4ccccc4)nc3C)cs2)c1,20,-43,-5,-11
NNC(=O)CCN(Cc1ccco1)S(=O)(=O)c1ccc(Cl)cc1,11,5,.,1
O=C(Cc1ccc(-c2ccccc2)cc1)NC1CCCC1,8,-10,45*,3
Cc1ccc(CCC(=O)Nc2ccccc2C(=O)O)o1,.,.,.,9
CC(Sc1nnc2ccccn12)C(=O)Nc1ccc2c(c1)OCO2 (stereo unspecified),20,-43,1,-1
CCCc1nc2oc3ccccc3c(=O)c2c(=O)n1-c1ccc(C)cc1,2,7,.,0
CNc1ccc(Br)cc(C(=O)/C=C/c2cccc(OC)c2OC)c1=O,70*,0,19,5
CCOc1cc(/C=N/NC(=O)C(=O)NCCCOC(C)C)cc(Br)c1O,56*,-51,-1,8
S=c1nc(-c2cc(Cl)ccc2Cl)[nH][nH]1,50,58*,0,34
Cc1ccc(/C=C2/SC(=S)N(c3ccc(S(=O)(=O)Nc4nccs4)cc3)C2=O)cc1,56*,-44,.,-1
SMILES,Mcl1-Noxa inh,Mcl1-Bid inh,Mcl-1 Bim block,MCL1 BIM primary
CC(=O)n1cc([C@@H]2C=C(C(=O)N3CCN(Cc4ccc5c(c4)OCO5)CC3)O[C@H](OCCCCO)C2)c2ccccc21,1,-4,5,9
CCc1cc2c(=O)n3c(nc2s1)-c1[nH]c2ccc(OC)cc2c1CC3,10,10,-1,0
COC(=O)c1ccc(OC(=O)CCN2C(=O)C3C4c5ccccc5C(c5ccccc54)C3C2=O)cc1 (stereo unspecified),10,52*,-10,1
CCC(=O)Nc1ccc2c(c1)nc1n2CCN(C2CCCCC2)C1,26,-60,1,22
Cc1c(C)c2ccc(OC(C)C(=O)NCc3ccccn3)cc2oc1=O (stereo unspecified),.,.,.,6
COc1ccc(CCN2C(=NC(=O)C(C)C)SC3CS(=O)(=O)CC32)cc1OC (stereo unspecified),6,-13,.,1
CN1CCC(N(C)C(=O)CNC(=O)c2ccc(C(C)(C)C)cc2)CC1,58*,-5,-2,6
O=C(Nc1ccccc1OC(F)F)c1ccc(-n2cncn2)c([N+](=O)[O-])c1,.,.,.,-5
O=C(Nc1cccc(S(=O)(=O)NC2=NCCCCC2)c1)c1cc(-c2ccccc2)nc2ccccc12,-16,4,3,8
O=C(CN(C(=O)CNC(=O)c1ccco1)c1ccc2c(c1)OCCO2)NC1CCCC1,9,-48,3,8
Cc1ccc2nc(NC(=O)c3cc(-c4ccco4)nc4ccccc34)sc2c1,42,53*,0,1
COc1ccc(-c2nc(C(N)=O)c3[nH]c(=O)n(-c4ccccc4OC)c3n2)c(OC)c1,-7,-20,-3,4
COc1cccc(N2CCN(C(=O)NC3CCCCC3)CC2)c1,11,94*,-1,0
CCCn1c(SCC(=O)Nc2cc(Cl)ccc2OC)nc(O)cc1=O,.,.,.,-1
N=C1C(c2ccccc2)=C(O)CN1c1cccc(S(=O)(=O)N2CCOCC2)c1,10,-108,.,1
N#Cc1ccc(CN2C(=O)NC3(CCCCCC3)C2=O)cc1,.,.,.,1
Cc1ccc(C)c(C(=O)COC(=O)CCCC(=O)Nc2cc(C(F)(F)F)ccc2Cl)c1,13,94*,27,5
CCOC(=O)/C=C(\C)Sc1cc(=O)oc2ccccc12,8,-22,-8,0
Cc1ccc(S(=O)(=O)N2CCOCC2)cc1C(=O)N1C(=O)c2cccc(N)c2C1=O,17,97*,-1,32
O=C(N=Nc1c(O)[nH]c2ccc([N+](=O)[O-])cc12)c1ccccc1[N+](=O)[O-],14,-8,.,8
COc1cc(/C=N\Nc2nc(-c3ccc(C)cc3)c(NC(C)=O)s2)ccc1O,83*,-53,.,1
CCOc1ccc(OCC(=O)Nc2ccc(S(=O)(=O)Nc3cc(C)nc(C)n3)cc2)cc1,68*,2,-4,2
Cc1cccc(C(=O)N2CCC(c3nc(-c4ccc(S(=O)(=O)N5CCOCC5)cc4)no3)CC2)c1,.,.,47*,2
Oc1c(Cl)cc(Cl)cc1/C=C/c1ccc2cccc(O)c2n1,82*,-56,2,-4
Cc1ccc(C)c(NC(=O)C2CCCN2/C=C/C(=O)C(F)(F)F)c1 (stereo unspecified),-7,72*,-2,-5
SMILES,Mcl1-Noxa inh,Mcl1-Bid inh,Mcl-1 Bim block,MCL1 BIM primary
C=CCNC(=O)/C(C#N)=C/c1cn(-c2ccccc2)nc1-c1ccc(OC)c([N+](=O)[O-])c1,15,58*,-4,7
O=C(Nc1ccc(F)cc1)Nc1ccc([N+](=O)[O-])cn1,15,7,-4,-4
O=C(CN1C(=O)/C(=C/c2cccc(Br)c2)SC1=S)Nc1cccnc1,52*,6,-2,6
COc1cc([N+](=O)[O-])ccc1NC(=O)COC(=O)c1ccc(NC(N)=O)cc1,72*,61*,.,26
COC(=O)C1=C(C)N(Cc2ccco2)C(=O)/C1=C\c1ccc(N(C)C)cc1,54*,-66,0,-7
CCC(C)[C@H](NC(=O)[C@@H]1Cc2ccccc2CN1)C(=O)Nc1ccc2c(c1)OCO2 (stereo partly specified),.,.,.,8
Cc1ccc(CC(=O)NCCCc2ccccc2)cc1,-1,-26,0,-4
CCOc1ccccc1C(=O)OCC(=O)Nc1cc(S(=O)(=O)N2CCOCC2)ccc1C,.,.,.,4
